# Experimental data taken from the antibiotic and cytotoxicity screens of Wong et al. (2023).
# Out of some 39,000 compounds screened, about 3,300 (8.5%) were called active. Only a selection was taken, and actives are over-represented in it overall.
# Tested on: HepG2
# Assay: cytotoxicity call (relative viability < 0.9)
# Settings: 10 µM
row,SMILES,cytotoxicity call
1,C[C@H]1CN([C@@H](C)CO)C(=O)c2cc(N(C)C)ccc2O[C@H]1CN(C)S(=O)(=O)c1ccc(Cl)cc1,inactive
2,C[C@@H]1CN([C@H](C)CO)C(=O)c2cc(NS(=O)(=O)c3cn(C)cn3)ccc2O[C@H]1CN(C)CC1CCCCC1,inactive
3,O=C(O)CCN=C1NC(=O)CS1,active
4,COCC#Cc1ccc([C@@H]2[C@@H](CO)N3C(=O)CN(C(=O)c4cccnc4)C[C@H]23)cc1,inactive
5,COC(=O)c1c(CC[C@@H](CO)NC(=O)N[C@H](Cn2cc(C3(O)CCCCC3)nn2)C(C)C)oc(C(C)=O)c1C(=O)OC,inactive
6,Cc1noc(C)c1NC(=O)N(C)C[C@H]1Oc2ccc(NC(=O)c3ccncc3)cc2C(=O)N([C@@H](C)CO)C[C@@H]1C,inactive
7,COc1ccc(NC(=O)Nc2ccc3c(c2)C(=O)N([C@@H](C)CO)C[C@H](C)[C@H](CN(C)Cc2ccc(Oc4ccccc4)cc2)O3)cc1,inactive
8,Cc1ccc(Oc2ccccc2)c(NC(=O)c2ccccc2)c1,active
9,C[C@H]1CN([C@@H](C)CO)C(=O)c2cc(NC(=O)Nc3ccc4c(c3)OCO4)ccc2O[C@H]1CN(C)Cc1ccc(Oc2ccccc2)cc1,inactive
10,C[C@@H]1CN([C@@H](C)CO)C(=O)c2c(c3ccccc3n2C)-c2ccccc2CO[C@@H]1CN(C)CC1CCCCC1,active
11,C[C@@H]1CCCCO[C@@H](CN(C)C(=O)c2ccccc2)[C@@H](C)CN([C@@H](C)CO)C(=O)c2cc(NS(=O)(=O)c3ccc(Cl)cc3)ccc2O1,inactive
12,CN(C)CCN1C[C@@H]2CN(C(=O)[C@H]3CCOC3)C[C@H]2C1=O,inactive
13,C[C@@H]1CN([C@@H](C)CO)C(=O)c2cc(NS(=O)(=O)c3ccc(Cl)cc3)ccc2O[C@H]1CN(C)Cc1ccc(Cl)c(Cl)c1,active
14,C[C@H]1CN([C@@H](C)CO)C(=O)c2cc(NS(=O)(=O)c3ccc(Cl)cc3)ccc2O[C@@H]1CN(C)Cc1ccc(-c2ccccc2)cc1,inactive
15,CC(C)(C)c1c(C(C)(C)C)c1=O,inactive
16,COc1ccc2c3c([nH]c2c1)[C@H](CO)N(C[C@]13CCN(CC1)Cc1ccccc1)C(=O)CN1CCOCC1,active
17,CC(C)c1ccc(/C=C/C(=O)O)cc1,inactive
18,CN1N=C(C(N)=O)CCC1=O,inactive
19,CNC[C@@H]1Oc2cc(C#CC(C)(C)O)ccc2S(=O)(=O)N([C@@H](C)CO)C[C@@H]1C,inactive
20,O=C(C[C@H]1C[C@H]2c3cc(NC(=O)NC4CCCC4)ccc3O[C@H]2[C@@H](CO)O1)NCc1ccc(Oc2ccccc2)cc1,inactive

row,SMILES,cytotoxicity call
1,C[C@H]1CCCCO[C@H](CN(C)Cc2ccc3c(c2)OCO3)[C@@H](C)CN([C@@H](C)CO)C(=O)c2cc(NS(=O)(=O)c3ccc(F)cc3)ccc2O1,inactive
2,C[C@@H]1CN([C@H](C)CO)C(=O)c2cc(NS(=O)(=O)c3cn(C)cn3)ccc2O[C@@H](C)CCCCO[C@@H]1CN(C)S(=O)(=O)c1cccs1,inactive
3,C[C@@H]1CCCCO[C@@H](CN(C)C(=O)Nc2ccc(F)cc2)[C@H](C)CN([C@@H](C)CO)C(=O)c2cc(NC(=O)Nc3ccccc3)ccc2O1,inactive
4,CC(C)c1nc(CN(C)C(=O)N[C@@H](CCN2CCOCC2)C(=O)N[C@H](CC[C@H](Cc2ccccc2)NC(=O)OCc2cncs2)Cc2ccccc2)cs1,inactive
5,COc1ccc(NC(=O)N(C)C[C@@H]2OCCCC[C@@H](C)Oc3ccc(NC(=O)Nc4ccc(F)cc4)cc3C(=O)N([C@H](C)CO)C[C@H]2C)cc1,inactive
6,COc1ccc(C#Cc2ccc3c(c2)[C@]2(C(=O)N3)[C@H](c3ccccc3OCCO)N3[C@H](c4ccccc4)[C@H](c4ccccc4)OC(=O)[C@H]3[C@@H]2C(=O)N2CCc3cc(OC)c(OC)cc3C2)cc1,inactive
7,O=C(Nc1ccc(C(F)(F)F)cc1)Nc1ccc2c(c1)[C@@H]1C[C@H](CC(=O)N3CCc4ccccc4C3)O[C@H](CO)[C@@H]1O2,inactive
8,COc1ccc(NC(=O)O[C@H]2[C@H](OC(=O)Nc3ccccc3-c3ccccc3)[C@H](OC(=O)Nc3ccccc3-c3ccccc3)[C@@H](OC)O[C@@H]2COC(=O)NCCCCCC(=O)NO)cc1,inactive
9,Cc1noc(C)c1S(=O)(=O)Nc1ccc2c(c1)C(=O)N([C@H](C)CO)C[C@H](C)[C@H](CN(C)CC1CC1)O2,inactive
10,C[C@@H]1CN([C@H](C)CO)C(=O)c2cccc(NC(=O)c3ccc(-c4nccs4)cc3)c2O[C@@H]1CN(C)Cc1ccc(C(=O)Nc2ccccc2N)cc1,active
11,COc1ccccc1N1CCN(CC(O)COc2cccc3ccccc23)CC1 (stereo unspecified),active
12,CCCC#Cc1cnc2c(c1)C(=O)N([C@@H](C)CO)C[C@@H](C)[C@H](CN(C)C(=O)c1ccc3c(c1)OCO3)O2,inactive
13,CC(C)=CCc1c(O)cc2oc(C)cc(=O)c2c1O,inactive
14,C[C@@H]1CN([C@H](C)CO)C(=O)Cc2cc(NC(=O)Nc3ccc(C(F)(F)F)cc3)ccc2O[C@H]1CN(C)Cc1ccccc1,active
15,C[C@@H]1CN([C@H](C)CO)C(=O)c2c(c3ccccc3n2C)-c2ccccc2CO[C@H]1CN(C)C(=O)Nc1cccc(F)c1,inactive
16,Cc1ccc(S(=O)(=O)Nc2ccc3c(c2)CC(=O)N([C@H](C)CO)C[C@H](C)[C@H](CN(C)C(=O)Nc2ccc(C(F)(F)F)cc2)O3)cc1,inactive
17,C[C@@H]1CN([C@H](C)CO)C(=O)c2cc(NC(=O)Nc3ccc(C(F)(F)F)cc3)ccc2O[C@@H]1CN(C)S(=O)(=O)c1ccc(F)cc1,active
18,CN(C)CCCNC(=O)[C@@]1(Cc2ccccc2I)c2ccccc2C(=O)N(C2CCCCC2)[C@H]1c1ccc(CO)cc1,active
19,C[C@@H]1CN([C@@H](C)CO)C(=O)Cc2cc(NC(=O)C3CCCCC3)ccc2O[C@@H]1CN(C)S(C)(=O)=O,inactive
20,COc1ccc(S(=O)(=O)N(C)C[C@H]2OCCCC[C@@H](C)Oc3ccc(NC(=O)C4CCCCC4)cc3C(=O)N([C@H](C)CO)C[C@H]2C)cc1,inactive

row,SMILES,cytotoxicity call
1,COc1ccc(C(=O)Nc2ccc3c(c2)C(=O)N(C)[C@@H]2CC[C@@H](CC(=O)NCC4CC4)O[C@@H]2CO3)cc1,inactive
2,C[C@H](CO)N1C[C@H](C)[C@H](CN(C)Cc2ccccc2)Oc2ccc(NC(=O)Nc3ccc(C(F)(F)F)cc3)cc2C1=O,active
3,Cc1noc(C)c1NC(=O)Nc1ccc2c(c1)C(=O)N([C@H](C)CO)C[C@H](C)[C@H](CN(C)Cc1ccccc1)OCCCC[C@H](C)O2,inactive
4,CCNC(=O)C[C@@H]1CC[C@H]2[C@@H](COc3ccc(NS(=O)(=O)c4ccccc4C)cc3C(=O)N2C)O1,inactive
5,C[C@H](CO)N1C[C@H](C)[C@@H](CN(C)C(=O)Nc2ccc3c(c2)OCO3)Oc2cc(C#Cc3ccncc3)ccc2S1(=O)=O,active
6,C[C@H]1CCCCO[C@@H](CN(C)C(=O)Nc2ccc3c(c2)OCO3)[C@@H](C)CN([C@@H](C)CO)C(=O)c2cc(NC(=O)Nc3ccccc3)ccc2O1,inactive
7,CO[C@H]1CN(C)C(=O)c2cc(NC(=O)Nc3ccc(Cl)cc3)ccc2OC[C@@H](C)N(C(=O)Nc2c(C)noc2C)C[C@@H]1C,inactive
8,C[C@H]1CCCCO[C@H](CN(C)C(=O)Nc2ccc(C(F)(F)F)cc2)[C@@H](C)CN([C@@H](C)CO)C(=O)c2cc(N(C)C)ccc2O1,inactive
9,C[C@@H]1CN([C@@H](C)CO)C(=O)c2cc(NC(=O)Nc3cccc4ccccc34)ccc2O[C@@H](C)CCCCO[C@@H]1CN(C)S(=O)(=O)c1cccs1,inactive
10,COCCOC(=O)N1C(=O)[C@@]2(c3cc(C#CC4=CCCCC4)ccc31)[C@H](c1ccc(OCCO)cc1)N1[C@H](c3ccccc3)[C@H](c3ccccc3)OC(=O)[C@H]1[C@@H]2C(=O)N1CCc2cc(OC)c(OC)cc2C1,active
11,C[C@H](CO)N1C[C@H](C)[C@@H](CN(C)Cc2ccc(Oc3ccccc3)cc2)Oc2ccc(NC(=O)Nc3ccc(C(F)(F)F)cc3)cc2C1=O,inactive
12,CC1OC(n2cc(F)c(=O)[nH]c2=O)C(O)C1O (stereo unspecified),inactive
13,Cc1ccc(S(=O)(=O)Nc2ccc3c(c2)CC(=O)N([C@H](C)CO)C[C@H](C)[C@@H](CN(C)Cc2ccc(C(F)(F)F)cc2)O3)cc1,inactive
14,C[C@H](CO)N1C[C@H](C)[C@H](CN(C)C(=O)Nc2cccc3ccccc23)Oc2ccc(NC(=O)Nc3ccccc3)cc2CC1=O,inactive
15,C[C@H]1CN([C@@H](C)CO)C(=O)Cc2cc(NS(=O)(=O)c3ccc(F)cc3)ccc2O[C@@H]1CN(C)S(=O)(=O)c1ccccc1,inactive
16,C[C@@H]1CN([C@@H](C)CO)C(=O)c2cc(NC(=O)Cc3ccccc3)ccc2O[C@@H](C)CCCCO[C@H]1CN(C)Cc1ccncc1,inactive
17,CC(C)CC#Cc1ccc2c(c1)O[C@H](CN(C)C(=O)Cc1ccncc1)[C@H](C)CN([C@@H](C)CO)S2(=O)=O,inactive
18,COc1ccc(NC(=O)Nc2ccc3c(c2)CC(=O)N([C@H](C)CO)C[C@H](C)[C@@H](CN(C)Cc2ccc(Cl)c(Cl)c2)O3)cc1,inactive
19,COc1ccc(S(=O)(=O)N(C)C[C@@H]2Oc3ccc(NC(=O)Nc4c(C)noc4C)cc3CC(=O)N([C@H](C)CO)C[C@@H]2C)cc1,inactive
